Screening results deposited in PubChem BioAssay by several laboratories.
ssDAF-12 act – activates DAF-12 receptor from parasite S. stercoralis; HEK293 ssDAF-12/GRIP1 lit1-tk-luc reporter, luminescence; % of 3 µM dafachronic acid response; activation, % at 6.8 µM; 1% of 370,000 active; AID 652126;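 active = activation above the mean over all tested compounds plus 3 SD, cut at about 0.9% in these data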
APP 5'UTR act – activates APP 5'UTR luciferase reporter. SH-SY5Y APP 5'UTR luciferase reporter, luminescence; zero percent = DMSO vehicle wells. activation, % at 2 µM. 1% of 190,000 active. AID 1276;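 active = activation above a set limit, based on mean plus 3 SD of controls, cut at about 140% in these data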
hgDAF-12 ag – activates the H. glycines DAF-12 receptor ligand-binding domain; HEK293 GAL4-hgDAF12 UAS-luciferase reporter, agonist luminescence; normalized to butyrate control; activation, % at 6.8 µM; 1.8% of 370,000 active; AID 687014;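 active = activation above a cutoff set at the mean of all screened compounds plus 3 SD, cut at about 10% in these data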
NF-kB expr up – raises NF-kB expression in human neuronal cells | fold change at 12.5 µM | NF-kB reporter expression; stronger effect = higher value | 1.6% of 190,000 active; in the data active = fold change above about 3.3
hcDAF-12 act – activators of H. contortus DAF-12 nuclear receptor | HEK293 hcDAF-12 lit1-tk-luc reporter, luminescence; 0% DMSO, 100% Δ7-dafachronic acid | activation, % at 6.8 µM | 1.4% of 370,000 active;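 active = activation above the mean of all tested compounds plus 3 SD, cut at about 5.5% in these data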
hgDAF12 conf – hgDAF-12 agonism, confirmation assay; 80% of 3,300 active; HEK293 GAL4-hgDAF12 luciferase reporter, agonist mode; percent of butyrate response; shares compounds with hgDAF-12 ag; activation, % at 6.8 µM;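 active = mean activation over triplicate wells above the hit cutoff derived from the earlier primary screen, cut at about 11% in these data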
LXR ag 2 – LXR-beta agonism as DAF-12 counter-screen. 3,300 tested, under 10 active. activation, % at 6.8 µM. shares compounds with hgDAF-12 ag. HEK293 Gal4-LXR luciferase reporter, 24 h;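 active = mean activation of the triplicate above a set limit carried over from the primary screen, none filed active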
Target sequence (P55055 whole entry, looked up, the tested form may be a part): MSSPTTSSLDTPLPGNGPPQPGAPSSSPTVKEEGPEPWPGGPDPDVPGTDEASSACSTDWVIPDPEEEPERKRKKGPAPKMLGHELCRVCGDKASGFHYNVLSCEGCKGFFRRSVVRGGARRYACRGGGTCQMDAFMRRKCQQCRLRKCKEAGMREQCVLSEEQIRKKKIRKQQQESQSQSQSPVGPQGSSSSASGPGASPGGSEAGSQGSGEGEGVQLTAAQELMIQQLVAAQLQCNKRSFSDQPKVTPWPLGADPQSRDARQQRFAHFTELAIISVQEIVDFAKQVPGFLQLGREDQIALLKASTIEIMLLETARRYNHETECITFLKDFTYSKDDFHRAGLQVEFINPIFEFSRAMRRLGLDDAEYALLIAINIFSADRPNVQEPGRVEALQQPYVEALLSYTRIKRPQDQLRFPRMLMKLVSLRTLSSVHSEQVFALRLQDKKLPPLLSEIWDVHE
Hits are given with their value; - = inactive; . = no result given; ! = a repeat was not active. Shown are actives, neighbours in structure and some others; about 3.4% of the full set was active somewhere.

SMILES	ssDAF-12 act	APP 5'UTR act	hgDAF-12 ag	NF-kB expr up	hcDAF-12 act	hgDAF12 conf	LXR ag 2
Cc1cc(OCc2cc(C(=O)NC(C)c3cnn(C)c3)no2)cc(C)c1Cl (configuration not stated)	-	.	16	.	-	13	-
O=C(NOCc1ccccc1)c1ccc([N+](=O)[O-])cc1	1.8	.	15	.	-	12	-
COC(=O)[C@]12C[C@H](CC(=O)NCCC(C)C)C(=O)N(Cc3ccco3)C1=C[C@H](COCc1ccccc1)O[C@@H]2C	-	.	-	.	-	.	.
COc1cccc(NC(=O)Nc2ccc(C(C)(C)C)cc2)c1	-	-	18	4.3	-	11	-
O=CN1N=C(c2ccccc2)CC1c1ccccc1[N+](=O)[O-] (configuration not stated)	-	-	-	-	-	.	.
Cc1ccc(-c2cnc3cc(C)nn3c2)cc1	-	147	18	5.7	5.9	12	-
c1coc(-c2nnc3n2N=C(c2ccc4c(c2)OCO4)CS3)c1	-	.	-	.	-	.	.
COc1cccc2cc(-c3csc(NC(=O)CCC(=O)NCCCN4CCC(C)CC4)n3)c(=O)oc12	1.6	.	15	.	6.2	14	-
c1ccc(CCn2nnc(-c3ccc(N4CCOCC4)cc3)n2)cc1	-	.	-	.	-	.	.
CCOC(=O)C1=C(c2ccccc2)O/C(=C(\C(=O)OC)C(F)(F)F)S1	-	-	-	-	-	.	.
O=C(CSc1nc2ccccc2n1Cc1ccccc1)NN=C/C=C/c1ccccc1	-	.	-	.	-	.	.
C/C(=N\Nc1nncc2ccccc12)c1ccc(OCC(=O)N(C)C)cc1	-	.	16	.	-	-	-
Cc1cccc(Nc2nc(-c3ccc(O)cc3O)cs2)n1	-	.	-	.	-	.	.
O=c1[nH]c2ccccc2nc1/C=C/c1ccc(O)cc1	-	-	14	-	-	-	-
CC(C)(C)C(=O)Nc1nc2ccc(S(C)(=O)=O)cc2s1	-	-	14	-	-	13	-
COc1ccc2c(c1)C[C@@H](CON1C(C)(C)CCCC1(C)C)N2S(=O)(=O)c1ccc(C)cc1	-	.	-	.	-	.	.
OC(c1ccccc1)(c1ccccc1)C1CCN(CCCNc2ccc(C(F)(F)F)cc2)CC1	-	.	-	.	-	.	.
CC(C)CN1C(=O)[C@]2(CC(=O)N(C)C2c2ccccc2)c2cc(-n3cc(CN(C)C)nn3)ccc21 (some centres not stated)	-	.	-	.	-	.	.
COc1ccc(-c2nnc(NC(=O)C3CCCO3)s2)cc1 (configuration not stated)	-	-	-	-	-	.	.
CCCn1c(C)cc(C(=O)COc2ncnc3sccc23)c1C	-	-	14	-	-	13	-
COc1ccc(Cn2ccc3ccc(-c4ccc5ccn(C(=O)c6ccccc6)c5c4)cc32)cc1	-	.	-	.	-	.	.
O=C(OCc1cn(Cc2cccc(F)c2F)nn1)N1CCCC1	-	.	-	.	-	.	.
COc1cccc(C(=O)N(C)C(C)c2nc3ccccc3s2)c1 (configuration not stated)	-	.	-	.	-	.	.
Cc1nc2cc(NC(=O)Nc3ccc(Br)cc3)ccc2o1	-	154	13	-	-	-	-
CN(C)c1ccc(/C=N/NC(=O)c2ccccc2Cl)cc1	-	-	-	-	-	.	.
SMILES	ssDAF-12 act	APP 5'UTR act	hgDAF-12 ag	NF-kB expr up	hcDAF-12 act	hgDAF12 conf	LXR ag 2
Cc1occc1C(=O)O/N=C(\N)c1ccccc1	-	.	14	.	-	14	-
N#Cc1ccc(/C=C2\CC3(OC(=O)c4ccco4)CCCN2C3)cc1 (configuration not stated)	-	.	-	.	-	.	.
O=S1(=O)c2ccc(N3CCSCC3)cc2Oc2ccccc2CN1Cc1cn(Cc2cccc(F)c2)nn1	-	.	-	.	-	.	.
O[C@H](COc1ccc(C(F)(F)F)cc1)CN1CCC(C(O)(c2ccccc2)c2ccccc2)CC1	-	.	-	.	-	.	.
CC(C)(C)c1ccc(NC(=O)Nc2ccc(F)cc2)cc1	-	162	15	4.2	-	15	-
COC1=C/C(=C/c2c(N)n3nc(-c4ccc(C)cc4)sc3nc2=O)C=CC1=O	-	-	13	-	6.2	-	-
Cc1ccc(C(=O)n2ccc3ccc(-c4ccc5ccn(Cc6ccc(C#N)cc6)c5c4)cc32)cc1	-	.	-	.	-	.	.
O=c1c2c(nc3cc(-c4ccccc4)[nH]n13)CCC2	-	-	15.0	3.69	-	13.3	-
CC(C)(C)c1ccc(-c2noc(-c3ccno3)n2)cc1	0.9	.	13	.	-	15	-
COc1ccccc1C(=O)Nc1ccc2[nH]ncc2c1	-	.	-	.	-	.	.
COc1ccc(Cn2cnc3c(N)c(C)c(C)cc32)cc1	-	-	-	-	-	.	.
Cc1cccc(C)c1Nc1nnc(SCC(=O)NCc2cccs2)s1	-	-	-	-	-	.	.
O=S1(=O)c2ccc(Br)cc2OC[C@H](Cc2ccccc2)N1Cc1cn(Cc2ccc(Br)cc2)nn1	-	.	-	.	-	.	.
Cc1nc(C(C)NC(=O)c2cc(COc3ccc(C)c(C)c3)on2)c(C)s1 (configuration not stated)	-	.	13	.	-	14	-
COc1ccccc1-c1noc(-c2ccccc2)n1	-	-	14	5.6	-	19	-
Cc1cc(/C=C2\SC(=S)NC2=O)c(C)n1-c1ccc(O)cc1	-	.	14	.	-	-	-
COc1ccc(CCNC(=O)Nc2ccccc2[N+](=O)[O-])cc1	-	-	16	-	-	-	-
CCc1ccc(CNc2ccc3c(c2)ncn3C(C)(C)C)cc1	-	.	-	.	-	.	.
CSc1ccc(/C=N/NC(=O)c2ccccc2Cl)cc1	-	-	18	.	-	13	-
O=C1NCCN1c1ccccc1	-	.	-	.	-	.	.
O=C(NCc1ccccc1)c1cc(-c2cccc(O)c2)on1	-	-	18	-	-	12	-
Cc1ccsc1/C=N/NC(=O)c1sccc1C	1.6	136	13	-	7.2	18	-
O=C(C1CCCN(S(=O)(=O)c2cccs2)C1)N1CCN(Cc2ccccc2)CC1 (configuration not stated)	-	.	-	.	-	.	.
CCOC(=O)c1sc(NC(=O)Nc2ccccc2)cc1C	-	173	17	9.5	-	23	-
O=C(Cc1ccccc1)Nc1ccc(N2CCCCC2)cc1	1.7	185	25	4.9	-	18	-
O=C(OCc1ccccc1)N1CCC2CC1c1ccc(N3CCNCC3)cc12 (configuration not stated)	-	.	14	.	-	-	-
C(=C\c1nnc2c3ccccc3ncn12)/c1ccccc1	2.5	-	15	-	6.1	18	-
O=C(Nc1ccccc1)OC1CC2CC1[C@H]1CCCCN1[C@H]2Cc1ccccc1 (some centres not stated)	-	.	-	.	-	.	.
Cc1cc(NO)nc(-c2ccc(Br)cc2)n1	-	-	13	-	-	19	-
CC/C(=N\Nc1nncc2ccccc12)c1ccc(F)cc1	-	.	16	.	-	16	-
